Source: PubChem BioAssay (Buhrlage Lab, Dana-Farber Cancer Institute and Novartis Institutes for BioMedical Research (Cambridge, Mass))
USP17 inh: human USP17-like deubiquitinase inhibition. purified USP17, Ub-rhodamine cleavage fluorescence, 3 h. hit rate 6.5% among 47,000. AID 1645855. inhibition, % at 50 µM
USP7 inh: human USP7 deubiquitinase inhibition; Q93009; purified USP7, Ub-rhodamine cleavage fluorescence; inhibition, % at 20 µM; hit rate 0.3% among 47,000
USP8 block: human USP8 deubiquitinase inhibition; inhibition, % at 20 µM; hit rate 4.2% among 47,000; P40818; purified USP8, Ub-rhodamine cleavage fluorescence, 30 min
UCHL1 inh: inhibitors of human UCHL1 deubiquitinase | inhibition, % at 20 µM | hit rate 0.2% among 47,000 | purified UCHL1, Ub-rhodamine cleavage fluorescence
USP30 inh: blocks human USP30 ubiquitin-rhodamine cleavage | hit rate 5.3% among 47,000 | purified USP30, Ub-rhodamine cleavage fluorescence | inhibition, % at 25 µM | Q70CQ3
USP10 inh: blocks human USP10 ubiquitin-rhodamine cleavage. Q14694. purified USP10, Ub-rhodamine fluorescence, 60 min. inhibition, % at 20 µM. hit rate 1.1% among 47,000. AID 1645856
Starred values were filed as active, the others as inactive; i = inactive; nt = not tested or not shown. A selection: hits, their analogues and other compounds. The true share with any hit is near 13%. Cut-off read from the data, not from the text of the source: active = inhibition above about 30%; inactive = the rest.

SMILES	USP17 inh	USP7 inh	USP8 block	UCHL1 inh	USP30 inh	USP10 inh
Cn1c(SCc2ccccc2)nnc1-c1csc(-c2ccccc2)n1	37.9*	-0.2	21.6	5.5	52.7*	18.6
O=C(COc1ccc(N2CC(C(=O)NCc3ccccc3)CC2=O)cc1)Nc1ccccc1Cl (configuration not stated)	56.0*	25.9	59.4*	-0.3	52.0*	49.2*
CCOc1ccc(NC(=O)Cn2c(=O)n(CCCCCC(=O)NCc3ccc(F)cc3)c(=O)c3sccc32)cc1	42.9*	28.5	68.9*	6.4	48.6*	50.7*
COCCCn1c(-c2ccccc2)cn2c3c(=O)[nH]c(=O)n(C)c3nc12	5.4	-2.2	-21.6	-0.5	21.7	-0.6
Cc1ccc(S(=O)(=O)N2CCc3cc(C(=O)NC(C)(C)C)ccc32)cc1	-5.0	8.5	0.0	6.7	-6.4	1.4
CC(=O)N1CCc2cc(S(=O)(=O)NCCC(=O)Nc3cccc(C)c3C)ccc21	33.7*	5.6	24.6	0.0	63.7*	3.1
O=C(c1ccccc1)c1c[nH]c2cc3c(cc2c1=O)OCO3	-36.7	11.9	49.6*	9.8	-127.4	-7.5
O=C(O)CCn1c(=O)[nH]c2cc3c(cc2c1=O)OCO3	-12.3	-0.1	-6.1	-2.8	-21.0	-3.7
O=C(Nc1ccccc1)c1ccn(COc2ccccc2F)n1	-1.8	3.6	3.6	1.5	-5.0	3.2
CC(C)c1nc2sc3c(SCC(=O)N4CCOCC4)ncnc3c2c2c1CCC2	-24.2	1.3	0.1	2.6	-8.6	-1.9
CCOc1ccccc1C1[C@@H]2CCCC[C@]2(O)CCN1C(=O)/C=C/c1ccccc1 (some centres not stated)	6.8	-3.9	-157.5	2.8	1.3	2.2
Cc1cc(C2CCCN2C(=O)c2cc(C)on2)on1 (configuration not stated)	7.8	8.7	10.4	5.6	12.6	-0.2
Cc1noc(-c2cccc(=O)n2CC(=O)Nc2ccc(C)c(C)c2)n1	70.8*	-9.0	4.3	2.0	14.4	2.8
Cc1ccc(Cn2nnc3c(=O)[nH]c(C4CCN(S(=O)(=O)c5ccc(S(=O)(=O)NC6CCCCC6)cc5)CC4)nc32)cc1	-0.1	10.0	-19.8	4.2	13.9	24.2
O=C(Nc1ccc2c(c1)OCO2)c1ccc(N2CCCC2=O)cc1	49.9*	10.8	23.0	6.4	16.3	10.5
O=C(NCc1ccccc1)C1CCN(C2=NS(=O)(=O)c3ccccc32)CC1	14.4	6.3	3.9	2.2	nt	1.5
CC(=O)Nc1ccc(NC(=O)c2sc3nc(-c4cccc([N+](=O)[O-])c4)cn3c2C)cc1	19.7	9.2	20.3	1.7	-0.9	15.0
CC1(C)Cc2c(c(N3CCOCC3)nc3sc4c(NCCO)ncnc4c23)CO1	1.8	4.3	1.0	0.0	3.0	-2.7
CC(C)N1CC[C@@H]2[C@H](C1)CN2S(=O)(=O)c1ccccc1	-71.8	-2.3	-11.9	-6.1	-175.0	-4.9
Cc1cccc(C)c1NC(=O)C(C)n1c(C)nc2onc(C)c2c1=O (configuration not stated)	nt	1.6	8.3	3.4	43.4*	3.5
CC(=O)O[C@H]1CC[C@]2(C)[C@H]3Cc4c(O)cc5c(c4O[C@]3(C)CC[C@H]2C1(C)C)CNC5=O	34.2*	15.8	-6.8	12.0	-0.2	1.2
Cc1c(CCC(=O)N2CC[C@@]3(O)CCCC[C@H]3C2)c(=O)oc2c(C)c(O)ccc12	9.7	-4.1	-7.5	-0.8	nt	-2.0
COc1ccc(-c2[nH]nc3c2C(c2cccc(OC)c2OC)CC(=O)O3)cc1 (configuration not stated)	-14.5	-14.5	0.0	-0.6	-5.4	0.4
NS(=O)(=O)c1ccc(CNS(=O)(=O)/C=C/c2ccccc2)cc1	85.9*	7.0	17.7	-1.3	78.2*	3.1
Cc1cccc(NC(=O)Cc2nnc3c(-c4nc(C5CC5)no4)cccn23)c1	-179.6	3.9	82.8*	0.6	-432.0	2.4
SMILES	USP17 inh	USP7 inh	USP8 block	UCHL1 inh	USP30 inh	USP10 inh
COc1ccccc1CNC(=O)CCCCn1c(=O)c2ccccc2n(Cc2ccc(C)cc2)c1=O	37.9*	8.5	28.9	0.0	27.7	35.3*
NC(=O)Cn1c(-c2nc(-c3cccc(F)c3)no2)cccc1=O	12.7	5.5	15.5	0.2	5.5	2.4
O=c1[nH]c(-c2cccnc2)nc2c1CN(Cc1cccnc1)CC2	-23.3	-0.9	-12.6	-1.8	-107.9	-4.3
CCN1CCN(c2ccc(C(=O)OC)cc2NC(=O)c2sc3cc(Cl)ccc3c2Cl)CC1	12.2	6.7	19.9	2.6	47.6*	0.5
O=S1(=O)NC[C@H]2CCN(Cc3ccccc3)CC[C@H]21	12.0	-0.8	-10.3	-1.0	16.7	0.5
CCOc1ccc(-c2cc3nc(C4CCN(C(=O)OC(C)(C)C)CC4)c(C(=O)Nc4cc(F)ccc4F)cn3n2)cc1	46.0*	8.6	55.8*	-5.8	-8.2	1.6
COc1ccccc1-c1nc(-c2nnn(-c3ccc(C)cc3)c2C)no1	7.2	-2.8	11.2	3.7	-0.1	7.1
COc1cccc(-c2cc(C(=O)Nc3cc(C)n(Cc4ccc(Cl)cc4)n3)no2)c1	20.1	15.6	38.1*	2.7	75.3*	21.6
CCOc1ccccc1/C=C/C12NC(=O)CN1c1ccccc1C2(C)C (configuration not stated)	-23.8	6.1	5.7	3.1	-90.3	1.6
Cc1ccc(Cn2nnc3c(=O)[nH]c(C4CCN(C(=O)c5ccccc5)CC4)nc32)cc1	9.8	-15.5	14.2	2.3	43.4*	9.9
COc1cccc(CN2CCOC(CCc3cc(=O)[nH]cn3)C2)c1F (configuration not stated)	12.1	3.2	1.7	2.6	24.0	-0.4
Cc1ccc(NC(=O)c2cc(-c3cccnc3)n(-c3ccccc3)n2)nc1	31.8*	5.2	17.5	1.1	51.0*	1.6
CC1Cc2ccccc2N1CC(=O)NCc1ccccc1Cl (configuration not stated)	-88.5	-47.1	-38.6	-37.7	-316.2	-11.7
COc1ccc(CN(C(=O)c2cc(-c3ccc(C)cc3)on2)C2CCS(=O)(=O)C2)cc1 (configuration not stated)	24.6	-1.0	5.7	4.4	50.1*	2.1
O=C(Nc1cccc(Cl)c1F)c1cnc(-c2ccccc2)nc1-c1ccncc1	-126.0	-11.5	2.0	-27.4	i	-3.5
Cc1cccc(NC(=O)c2ccn(COc3ccc(F)cc3F)n2)c1C	8.7	3.6	8.0	1.7	15.9	9.7
O=C(c1ccc2onc(-c3coc(C4CC4)n3)c2c1)N1CCCC1	-0.8	-0.1	5.3	0.3	17.0	-0.3
CCOc1ccc(NC(=O)CSc2nc3ncc(Br)cc3[nH]2)cc1	-20.0	0.6	7.6	-1.8	-34.4	16.3
Cn1nc(-c2nc(-c3ccccc3F)no2)c2c1CCN(C(=O)c1ccncc1)C2	-6.3	-25.3	-0.6	-2.9	-10.2	1.5
